EPAC2 ag: EPAC2 (human) agonism | AID 720711 | 360,000 compounds, 0.079% hits | EPAC2 activation, biochemical qHTS; response scale: 100% = 6.5 mM cAMP response | Q8WZA2 | Potency, µM (doses to about 154 µM), without a hit: top-dose activation, hits mostly activators; further: nearly all actives have a fitted effect of over 50% in size
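Fluorescence exchange assay: 100 nM EPAC2 with 250 nM RAP1B-BODIPY-GDP and 50 uM GDP; compounds tested as a concentration-titration series (qHTS). Loss of Rap1-bound BODIPY-GDP fluorescence read at 480/540 nm; data normalized to 6.5 mM cAMP.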
EPAC1 ag: activates human EPAC1 exchange factor. O95398. EPAC1 agonist qHTS, biochemical assay; response scale: 100% = response to 6.5 mM cAMP. Potency, µM (highest dose often 154 µM), for the others: top-dose activation, actives largely listed as activators. 360,000 compounds, 0.073% hits; further: nearly all actives have a fitted effect of over 60% in size
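Normalized to 6.5 mM cAMP, activity reflects EPAC1-catalysed release of BODIPY-GDP from Rap1B, followed kinetically over 30 min at 480 nm excitation, 540 nm emission. Reaction contained 100 nM EPAC1, 250 nM Rap1B-BODIPY-GDP, 50 uM GDP.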
EPAC1 antagonist: blocks human EPAC1 exchange factor; EPAC1 GEF assay, Rap1b-BODIPY-GDP exchange fluorescence; Potency, µM (titrated, usually from 115 µM), for inactives: at the highest dose activity change, negative = inhibition, hits mostly inhibitors; 360,000 compounds, 0.14% hits; AID 720709;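 further: plate controls were vehicle for no effect and positive control for full effect; nearly all actives have a fitted effect of over 50% in size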
EPAC2 antag: blocks human EPAC2 exchange factor | Q8WZA2 | EPAC2 GEF exchange of Rap1B-BODIPY-GDP, fluorescence | Potency, µM (series often up to 114 µM), for inactives: top-dose activity, negative = inhibition, most hits filed as inhibitors | 360,000 compounds, 0.18% hits | AID 720708; further: on the % scale 0 is the no-effect control and ±100 the full control effect; nearly all actives have a fitted effect of over 45% in size
VDR inhibitor: inhibitors of human vitamin D receptor. Potency, µM, without a hit: max response, negative = inhibition, actives largely listed as inhibitors. AID 504847. P11473. 400,000 compounds, 0.93% hits. VDR-SRC2-3 peptide fluorescence polarization, 2 h; further: on the % scale 0 is the no-effect control and ±100 the full control effect
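Measured by FP: displacement of SRC2-3 coactivator peptide from VDR by library compounds, following a two-hour ambient incubation.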
USP1-UAF1 inh: blocks the human USP1/UAF1 deubiquitinase complex; 390,000 compounds, 0.23% hits; O94782; recombinant USP1/UAF1, Ub-Rhodamine cleavage fluorescence; Potency, µM (highest dose often 57.1 µM), inactives show at the highest dose activity change, negative = inhibition, usual class: inhibitors; further: on the % scale 0 is the no-effect control and ±100 the full control effect; nearly all actives have a fitted effect of over 60% in size
Target sequence (O94782 whole entry, looked up): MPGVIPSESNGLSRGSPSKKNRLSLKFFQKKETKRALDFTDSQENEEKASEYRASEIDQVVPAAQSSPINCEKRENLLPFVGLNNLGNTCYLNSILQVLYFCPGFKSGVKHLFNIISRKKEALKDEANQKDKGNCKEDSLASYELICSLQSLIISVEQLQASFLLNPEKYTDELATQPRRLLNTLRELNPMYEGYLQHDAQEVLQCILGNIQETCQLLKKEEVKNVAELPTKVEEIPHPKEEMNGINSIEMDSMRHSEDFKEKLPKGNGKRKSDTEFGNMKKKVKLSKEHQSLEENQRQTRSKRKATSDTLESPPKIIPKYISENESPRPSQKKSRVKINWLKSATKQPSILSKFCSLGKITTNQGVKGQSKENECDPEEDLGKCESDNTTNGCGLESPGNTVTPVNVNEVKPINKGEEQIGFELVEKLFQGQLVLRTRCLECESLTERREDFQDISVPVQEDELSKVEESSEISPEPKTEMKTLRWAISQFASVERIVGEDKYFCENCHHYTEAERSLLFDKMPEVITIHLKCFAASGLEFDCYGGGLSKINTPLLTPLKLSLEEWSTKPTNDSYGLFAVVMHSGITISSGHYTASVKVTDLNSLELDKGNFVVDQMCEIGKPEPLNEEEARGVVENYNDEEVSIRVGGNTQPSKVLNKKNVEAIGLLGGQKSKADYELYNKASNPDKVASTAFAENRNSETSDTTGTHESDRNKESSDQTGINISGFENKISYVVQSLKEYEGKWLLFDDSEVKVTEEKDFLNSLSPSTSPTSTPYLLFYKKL
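USP1/UAF1 complex at 1 nM was preincubated with compound for 15 min at room temperature, then Ub-Rho substrate (150nM final) was added. Fluorescence (480/540 nm) was read kinetically, 6 reads every 60 seconds.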
* = called active by the depositor; ? = inconclusive; . = no result shown; ! = not confirmed by another sample. In the library only some 1.2% were active in any assay of this set; here they are far more common. The call rests on the fitted dose curve; in most records, active means well fitted curve in the direction sought with a large enough effect; inconclusive means small, poorly fitted or top-dose-only effect, or another doubt; inactive means no such curve, though single readings can be large; an effect the other way counts as inactive or inconclusive. Potency means the concentration at half of the fitted maximal effect.

SMILES | EPAC2 ag | EPAC1 ag | EPAC1 antagonist | EPAC2 antag | VDR inhibitor | USP1-UAF1 inh
COc1ccc(NC(=O)NS(=O)(=O)c2ccc(C)cc2)cn1 | 11% | 100µM* | 109% | 27% | 0% | ?
COc1ccc(N=Cc2nc(-c3ccccc3)oc2OC(C)=O)cc1 | 6% | -13% | 15% | 16% | 28µM* | -23%
Cc1onc(C(=O)Nc2sc3c(c2C(N)=O)CCCC3)c1[N+](=O)[O-] | 5% | 5% | -14% | -1% | 79µM* | -14%
N#Cc1cccc(-c2nccc(-n3ccnc3)n2)c1 | . | . | . | . | 50µM* | .
O=S(=O)(c1cccnc1)N1CCN(c2nc(-c3cccs3)nc3ccccc23)CC1 | . | . | . | . | 0% | .
COc1ccc(C2C3C=CCCC3(C)C(=O)N2Cc2ccccc2)cc1Cl (stereo unspecified) | . | . | . | . | -8% | .
N#C/C(=C/c1ccc(N2CCCCC2)o1)c1cccc(F)c1 | -1% | -8% | 8% | 8% | 40µM* | 18µM*
NCC1OC(O[C@H]2[C@H](O)[C@@H](OC3C(O)C(N)CC(N)C3OC3OC(CO)C(O)C(O)C3N)O[C@@H]2CO)C(N)C(O)C1O (stereo partly specified) | . | . | . | . | -1% | .
C/C(CC(=O)Nc1ccc(N(C)C)cc1)=N\NC(=O)c1ccc([N+](=O)[O-])cc1Cl | 0% | 0% | -12% | -1% | 79µM* | -11%
CCNc1cc(O)ccc1C | 19% | -4% | -3% | -6% | 79µM* | ?
CCOc1cccc(CNc2ccc(O)cc2)c1OCc1ccccc1Cl | -15% | 15% | 28µM* | -8% | 40µM*! | ?
CN1CCC[C@@H]1CCNC(=O)c1cccc2c1C(=O)c1ccc(N3CCCC3)cc1S2(=O)=O | 8% | 13% | 3% | 21% | -12% | -15%
Cc1ccc(Cl)cc1NC(=O)CSC(N)=O | 7% | -4% | 10% | 17% | 45µM* | -22%
O=c1c(-c2cc(F)cc(F)c2)nc2cncnc2n1Cc1ccc(F)cc1 | . | . | . | . | -13% | .
O=C(NCc1ccco1)c1cccc2c1C(=O)c1ccc(/C=C/c3ccccc3)cc1S2(=O)=O | -15% | -6% | ? | 2% | ? | -29%
Cc1cc[n+]2c3c(cccc13)CCC2 | 7% | 4% | 2% | 2% | 50µM* | -3%
CCN(CC)c1ccc(NC(=O)CSc2nc(-c3cccs3)cc(C(F)(F)F)n2)cc1 | . | . | . | . | -30% | -29%
O=C(Nc1ccc(F)cc1)Nc1nnc(Cc2ccccc2F)s1 | -4% | 6% | 2% | -6% | 71µM* | -12%
O=C1c2cccc3c(O)ccc(c23)C(=O)N1Cc1ccccc1 | 89µM* | 100µM* | 227% | 277% | 9% | 6.3µM*
O=C(/C=C/c1cccc([N+](=O)[O-])c1)c1ccco1 | 4% | -15% | -19% | -2% | ? | -7%
O=C1N=c2ccccc2=C1c1sc(Nc2ccc(O)cc2)nc1O | 1% | -4% | 45µM* | -27% | 13% | -18%
c1ccc(-n2cnnn2)cc1 | . | . | . | . | 11% | .
O=C(CCn1nc(-c2ccccc2)c2ccccc2c1=O)Nc1ccccc1 | . | . | . | . | -6% | -16%
CCCCS(=O)(=O)/C=C\C1C2C=CC(C2)C1S(=O)(=O)CCCC (stereo unspecified) | 4% | 1% | -4% | -2% | -5% | -2%
CC[C@@]1(c2cccc(C)c2)C(=O)N(C(=O)OC)N1C(=O)OC | 2% | 6% | -6% | 3% | ? | -29%
O=c1nc(/C=C/c2ccccc2C(F)(F)F)cc(C(F)(F)F)[nH]1 | -8% | -10% | -25% | -26% | 32µM* | -17%
C(=Cc1cccnc1)c1ccncc1 | 8% | 0% | -7% | 3% | 16% | -16%

From PubChem
